# Source: PubChem (several laboratories)
# MT1-MMP txn act = activates MT1-MMP transcription; HT1080 MT1-MMP promoter luciferase reporter, luminescence, overnight; active compounds read high; activation factor at 10 µM; 86,000 tested, 0.16% active; AID 750;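 active means activation factor of at least 2 for MT1-MMP transcription at 10 µM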
# Measles CPE = protection of cells from measles virus | Measles virus-infected cells, CPE protection, absorbance | protection (pct of control), % at 4 µM | 140,000 tested, 1.5% active; in the data active means protection mostly above about 24%, no sharp cut-off; inactive means mostly below about 26%
# Smad3 inh = blocks human Smad3 binding to FoxH1 peptide; TR-FRET Smad3/Dy647-FoxH1 peptide binding, europium anti-His; inhibition, % at 25 µM; 88,000 tested, 0.29% active;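 active means compounds that reduce the energy-transfer binding signal between the protein and its labelled peptide by more than half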;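 further: 0% = Smad3 plus labelled peptide maximal FRET and 100% = peptide-only background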
# Target sequence (P84022 whole entry, looked up): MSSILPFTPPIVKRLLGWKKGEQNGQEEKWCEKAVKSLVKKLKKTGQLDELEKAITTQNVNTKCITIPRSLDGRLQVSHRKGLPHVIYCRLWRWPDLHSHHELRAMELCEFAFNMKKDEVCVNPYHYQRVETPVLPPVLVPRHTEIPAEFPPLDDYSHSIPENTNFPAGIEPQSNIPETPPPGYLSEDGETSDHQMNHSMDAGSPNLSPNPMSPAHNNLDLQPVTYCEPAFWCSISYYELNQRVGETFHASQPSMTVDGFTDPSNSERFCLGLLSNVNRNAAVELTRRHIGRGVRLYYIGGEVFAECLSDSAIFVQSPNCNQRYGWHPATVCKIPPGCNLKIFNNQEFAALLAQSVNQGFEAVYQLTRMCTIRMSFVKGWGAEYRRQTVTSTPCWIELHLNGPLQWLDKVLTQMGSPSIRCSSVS
# * hit, by the source's call; . = not tested or not shown; [ ] = dose if it differs, or a comment. The list is not random: actives were taken first. Their share in the collection is about 1.7%.
SMILES,MT1-MMP txn act,Measles CPE,Smad3 inh
O=C(CSc1ncn[nH]1)Nc1ccc2c(c1)CCC2,.,5,.
Oc1ccc(-c2csc(NCc3ccco3)n2)cc1,1.8,9,-1
CCN(CC)C(=O)C1CCCN(C(=O)Nc2ccccc2)C1 (stereo not given),1,35*,3
Nc1ncnc2nc(-c3ccc(C[P+](c4ccccc4)(c4ccccc4)c4ccccc4)cc3)[nH]c12,.,.,6
CCOC(=O)CN1C(=O)C(Sc2nnc(-c3ccccc3OC)s2)CCc2ccccc21 (stereo not given),1.3,.,-1
Cc1c(/C=N/NC(=O)CNc2ccccc2)c2ccccn2c1C(=O)c1ccccc1,.,23*,.
COc1cccc2cc(C(=O)N3CCCCC3C)c(=O)oc12 (stereo not given),1.2,3,11
COc1ccc(C2(C(=O)Nc3ccccc3)CCOCC2)cc1,.,10,.
CSc1nnc(SCC2=NNC(=O)SC2)s1,.,6,.
[O-][N+]1=C(c2cccs2)CN(O)C1,1.1,34*,3
CN1C[C@H](c2ccccc2)C(O)([C@]2(c3ccccc3)CN(C)C[C@H](c3ccccc3)C2=O)[C@H](c2ccccc2)C1 (stereo not given in full),.,.,6
COc1ccc(C(=O)CSc2ncn[nH]2)cc1OC,1.1,48*,-4
Cc1cccc(N(CC(=O)NC2CCCCC2)C(=O)CCCC(=O)Nc2ccccn2)c1,1.2,33*,15
CNC(=O)[C@]1(C)C[C@H]1[C@H](NC(=O)[C@]1(C)C[C@H]1[C@H](NC(=O)[C@]1(C)C[C@H]1[C@H](NC(=O)[C@]1(C)C[C@H]1[C@H](NC(=O)OCc1ccccc1)c1ccccc1)c1ccccc1)c1ccccc1)c1ccccc1,1.1,.,.
COc1ccc(CCNS(=O)(=O)c2ccc3c(c2)CCN3C(=O)C2CC2)cc1OC,1.1,22,-15
Cc1ccc(NC(=O)c2ccc3c(c2)OCCO3)cc1S(=O)(=O)Nc1cccc(Cl)c1,.,5,.
Cc1ccc(-c2cccc(C(=O)NCc3ccccc3)n2)c2ccccc12,.,7,.
CCN1C(=O)S/C(=C/c2ccc(Sc3nc4ccccc4[nH]3)o2)C1=O,.,21,.
Cc1cc(C(=O)NCc2cccnc2)cs1,1,4,-3
Cc1oc(CC(C)C)cc1C(=O)Nc1cccc2ccccc12,1.2,37*,2
O=C(CN1C(=O)CCC1=O)Nc1nc(-c2ccc(Cl)s2)cs1,.,5,.
Nc1cccc(OCc2nc(N)nc(N)c2-c2ccc(Cl)cc2)c1,.,.,12
COc1ccc2c(c1)-c1c(ssc1=S)C(C)(C)N2C(=O)CSC1=NCCS1,.,2,.
N#Cc1c(NC(=O)c2ccccc2Cl)n(Cc2ccccc2)c2nc3ccccc3nc12,.,47*,.
CCOc1ccc(NC(=O)C(c2ccccn2)N(C(=O)CCl)c2ccc(F)cc2)cc1 (stereo not given),.,4,.
SMILES,MT1-MMP txn act,Measles CPE,Smad3 inh
Cc1ccccc1OCc1nc(-c2ccc(NC(=O)c3ccco3)cc2)no1,1.2,71*,-6
O=C(CSc1ncccn1)Nc1ccc(S(=O)(=O)N2CCCCC2)cc1,1.1,5,-23
CCOC(=O)CN1C(=O)SC(CC(=O)Nc2nccs2)C1=O (stereo not given),.,36*,2
CCOC(=S)SCC(=O)O,.,.,-5
Cc1ccn2c(-c3n[nH]c(=S)n3C)c(C)nc2c1,.,6,.
CCn1c(/N=C/c2ccccc2NS(=O)(=O)c2ccc(C)cc2)nc2ccccc21,.,66*,.
CC1Oc2ccccc2OC1(O)c1ccc2ccccc2n1 (stereo not given),.,17,.
O=C(NCCc1ccccc1)C1CCN(S(=O)(=O)c2cccc3nsnc23)CC1,1.3,49*,1
S=C(S)NCCN1CCNCC1,.,.,43
CCOC(=O)N1CCN(C(=O)c2ccc3c(=O)n(-c4ccc(F)cc4)c(=S)[nH]c3c2)CC1,1,28*,21
COC(=O)N1[C@H](C)C=C[C@]1(Cc1ccccc1)C(=O)NCc1ccc(C)o1,1.1,.,.
COc1ccc(C(=O)Nn2c(SCC(=O)N3CCC(C)CC3)nc3ccccc3c2=O)cc1,.,5,7
O=C1CC(N2CCOCC2)C(=O)N1CCc1ccccc1 (stereo not given),1,15,3
N#C/C(=C\c1ccccc1)c1nc2ncccc2[nH]1,.,56*,.
COC(=O)c1cccc(C23CC4(C2)[C@H](CN(CC2CCCCC2)[C@@H]4c2ccccc2)C3c2ccc(C(F)(F)F)cc2)c1 (stereo not given in full),1,.,.
CCOc1ccc(-c2nnn(CC(=O)c3ccc4c(c3)OCCO4)n2)cc1,1.1,9,1
CCCCn1c(SCC(=O)Nc2cc(C(F)(F)F)ccc2Cl)nnc1C(CC)N(C)C (stereo not given),.,4,.
O=C(O)C[C@H](Sc1ccccc1)c1ccccc1,.,.,12
CC1CC(C)CN(C(=O)C(NS(=O)(=O)c2ccc(Br)s2)c2ccccc2)C1 (stereo not given),.,13,.
c1ccc2nc(CC[C@@H]3CCCCN3)ccc2c1,.,.,-5
COc1ccc(CCNC(=O)CN(C)S(=O)(=O)c2ccc(Br)s2)cc1OC,.,4,.
Cc1ccc(O)c(C(CC(=O)N2CCCC2)c2ccccc2)c1 (stereo not given),1.2,29*,.
COC(=O)C1C(=O)c2c([nH]c(C(=O)OC3CCCC3C)c2C)CC1C (stereo not given),1.8,25,0
O=C(COC(=O)c1n[nH]c2ccccc12)NC(=O)NC1CCCCC1,1.1,5,-7
CC(C)(C)N=Cc1cc(-c2ccccc2)sc1O,1.6,41*,-2
SMILES,MT1-MMP txn act,Measles CPE,Smad3 inh
N#CNC(N)=Nc1ccc(Cl)cc1,.,.,3
CCc1ccc(C(C(=O)NC2CCCCC2)N(C(=O)CNC(=O)c2ccco2)c2cccnc2)cc1 (stereo not given),1.3,.,2
Cn1cccc1C(=O)C(=O)Nc1ccc(Cl)cc1,.,41*,.
O=C(Nc1ccccc1)c1cc(S(=O)(=O)N2CCOCC2)cs1,.,18,3
CCOC(=O)N1CCN(CC(O)COc2cc(C)ccc2C(C)C)CC1 (stereo not given),.,30*,.
O[C@@H](COc1ccc(Cl)cc1Cl)CN1CCCC1,.,.,-2
O=C(COc1ccc(Cl)cc1)Nc1nc(-c2cccs2)cs1,1.1,16,-21
CCCC(=O)Nc1c(C(=O)OCC)[nH]c2ccccc12,1.3,39*,.
COC(=O)c1cnn(-c2cc(Oc3cccc(C)c3)ncn2)c1N,.,16,.
CC1=C[N+](=O)c2ccccc2[N+]1=O,.,.,5
COc1ccc2c(c1)Cc1sc(NC(C)=O)nc1-2,1.4,38*,5
CCOc1cc(N2CCOCC2)c(OCC)cc1NC(=O)COc1ccc2ccc(=O)oc2c1,.,10,.
COCCCNC(=O)c1ccc([N+](=O)[O-])c(Cl)c1,.,36*,.
CCC(C)Cn1c(S(=O)(=O)O)nc2ccccc21 (stereo not given),1.2,50*,-5
CC1(C)c2ssc(=S)c2-c2ccccc2N1C(=O)CSC1=NCCS1,.,38*,.
CCOc1ccc(-c2noc(=O)[nH]2)cc1,1.3,38*,-2
CC1=CC(=O)CC(C)(C)[C@]1(O)/C=C/C(C)=C/C(=O)O,.,.,2
CC(C)N(C(=O)CSc1nnc(Cn2nnc3ccccc32)n1C)C(C)C,.,7,5
Cc1ncc(CSc2ccccc2N)c(CO)c1O,.,.,-7
CC[Si](CC)(CC)c1c2c(nc3ccc(OC)cc13)-c1cccc(=O)n1C2,1,.,.
